Hits are enriched below; roughly 2.8% of the tested compounds scored in any of these assays.
pS6 MEF inh: inhibitors of mTORC1 signaling in Tsc2-/- p53-/- MEF cells. AID 493208. Potency, µM (titrated, usually from 38.3 µM), usual class: inhibitors. Tsc2-/- p53-/- MEF, phospho-rpS6 immunofluorescence/PI, 24 h. 0.78% of 44,000 active; further: nearly all actives have a fitted effect of over 50% in size
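Compounds act on Tsc2-/-, p53-/- fibroblasts carrying an empty vector for 24 h before fixation and dual staining for phospho-S6 and DNA (propidium iodide). Values are percentages of cells above a rapamycin-defined pS6/PI threshold.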
PMP22 txn prim: modulates PMP22 transcription in S16 Schwann cells; Potency, µM (top dose mostly 57.5 µM), actives largely listed as inhibitors; AID 1508649; S16 Pmp22-F2sN Schwann cells, FLuc/NLuc coincidence luminescence, 24 h; 2% of 43,000 active; active means clear falling dose curves in both reporters; inconclusive means both reporters move, but less clearly or upward; inactive means either reporter flat; the % is the NLuc reporter signal
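S16(c9) Schwann cells with FLuc/NLuc coincidence reporter in the Pmp22 3' UTR; compounds pin-transferred, 24 h at 37C. Dual-luciferase read: FLuc first, then NLuc after Stop&Glo, each 10 min at room temperature.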
S16 viability: cytotoxicity in S16 Pmp22-F2sN Schwann cells; S16 Pmp22-F2sN Schwann cells viability, CellTiter-Glo, 24 h; Potency, µM (titrated, usually from 57.5 µM), most hits filed as cytotoxic; 0.48% of 43,000 active; AID 1508642; further: nearly all actives have a fitted effect of over 65% in size
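S16 Pmp22-F2sN Schwann cells (500-1,000/well) in phenol-red-free DMEM with 10% FBS received 23 nL compound by pin tool for 24 h at 37 °C. Viability was then read as CellTiter-Glo luminescence after 15 min at room temperature.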
GALC G270D act: enhancers of human galactocerebrosidase G270D mutant activity in cells; P54803; 145M-Twi-hGALC-G270D cells (Twitcher mouse brain line with human GALC G270D), HMU-beta-Gal fluorescence, 48 h; Potency, µM (highest dose often 57.5 µM), actives largely listed as activators; 0.1% of 45,000 active; AID 1159614; further: nearly all actives have a fitted effect of over 65% in size
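Mutant human GALC (G270D), stably expressed in a Twitcher mouse brain cell line lacking endogenous GALC, is measured in live-treated cells via 6-hexadecanoylamino-4-methylumbelliferyl-β-galactoside hydrolysis (0.1 mM final, pH 5.2) with fluorescent detection.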
NLuc saturating: inhibits NanoLuc at saturating substrate, PMP22 counter-screen. 4% of 690 active. AID 1508638. Secreted NLuc enzyme (filtered S16 cell medium), Nano-Glo luminescence. shares compounds with PMP22 txn prim. Potency, µM (top dose mostly 57.5 µM), hits mostly inhibitors
NLuc Km counter: counter-screen for PMP22 expression modulators: NanoLuc inhibition at Km. Potency, µM (top dose mostly 57.5 µM), usual class: inhibitors. secreted NLuc enzyme, coelenterazine luminescence, Km conditions. shares compounds with PMP22 txn prim. 5% of 690 active. AID 1508639
FLuc ctr PMP22: firefly luciferase enzyme inhibition artifact for PMP22 screen; shares compounds with PMP22 txn prim; purified P. pyralis FLuc, luminescence, 10 min; Potency, µM (top dose mostly 57.5 µM), usual class: inhibitors; 690 tested, under 10 active; AID 1508640
S16 viab conf: S16 Schwann cell cytotoxicity, confirmatory | AID 1508641 | shares compounds with PMP22 txn prim | S16 Schwann cells viability, CellTiter-Glo ATP luminescence, 24 h | Potency, µM (highest dose often 57.5 µM), usual class: cytotoxic | 7% of 690 active
PMP22 txn cnf: PMP22 transcription modulation, confirmatory | S16 Schwann cells Pmp22-F2sN, dual luciferase, 24 h | AID 1508646 | Potency, µM (top dose mostly 57.5 µM), actives largely listed as inhibitors | shares compounds with PMP22 txn prim | 22% of 690 active; active means clear falling dose curves in both reporters; inconclusive means both reporters move, but less clearly or upward; inactive means either reporter flat; the % is the FLuc reporter signal
Hits are given with their value; i = inactive; ? = inconclusive; nt = no result given. Unless noted, the call rests on the fitted dose curve; in most records, active means well fitted curve in the direction sought with a large enough effect; inconclusive means small, poorly fitted or top-dose-only effect, or another doubt; inactive means no such curve, though single readings can be large; an effect the other way counts as inactive or inconclusive.

SMILES	pS6 MEF inh	PMP22 txn prim	S16 viability	GALC G270D act	NLuc saturating	NLuc Km counter	FLuc ctr PMP22	S16 viab conf	PMP22 txn cnf
CC1Sc2c(C(=O)O)c(=O)c3cc(F)c(N4CCNCC4)cc3n21 (centres undefined)	nt	nt	nt	i	nt	nt	nt	nt	nt
CCOc1ccc(NC(=O)c2cc3c(C)nn(-c4ccccc4)c3s2)cc1	18µM	?	i	i	nt	nt	nt	nt	nt
CCCCOc1ccc(CN2C(=O)C(=O)c3cc(C)ccc32)cc1OC	?	8.8µM	?	i	i	i	i	i	?
Cc1ccc2oc(-c3ccc(Cl)cc3)c(O)c(=O)c2c1	9.3µM	?	?	i	nt	nt	nt	nt	nt
Cc1ccc(-n2c(/C=C\c3ccc(F)c(F)c3)nc3ccccc3c2=O)c(C)c1	i	8.9µM	?	i	i	i	i	i	?
Cc1oc(-c2ccc(Cl)cc2)nc1CN1CCC(C(=O)NCCCN2CCN(c3cccc(Cl)c3)CC2)CC1	?	13µM	?	i	?	?	i	17µM	10µM
CCOc1ccc(NC(=O)c2cccn(Cc3cccc(Cl)c3)c2=O)cc1	?	i	i	i	nt	nt	nt	nt	nt
CCCOc1ccc(C2SCC(=O)Nc3c2c(C)nn3-c2cccc(C)c2)cc1OC (centres undefined)	i	?	i	i	nt	nt	nt	nt	nt
COc1ccc(-c2cc3nc(C)c(CCC(=O)N4CCN(c5cc(C)ccc5C)CC4)c(C)n3n2)c(OC)c1	i	14µM	i	i	?	i	i	i	i
CC#C[C@]1(O)CC[C@H]2[C@@H]3C[C@H](C)C4=CC(=O)CC[C@]4(C)[C@H]3CC[C@@]21C	nt	nt	nt	i	nt	nt	nt	nt	nt
CCOc1ccc(NC(=O)CSc2oc(-c3ccccc3)nc2S(=O)(=O)c2ccc(Cl)cc2)cc1	?	10µM	i	i	?	?	i	?	19µM
CCc1ccc(-c2nc(CSCC(=O)N3CCN(c4ccc(F)cc4)CC3)c(C)o2)cc1	i	?	?	i	nt	nt	nt	nt	nt
O=c1c(C2CC(c3ccc(-c4ccc(Br)cc4)cc3)Cc3ccccc32)c(O)sc2ccccc12 (centres undefined)	nt	nt	nt	i	nt	nt	nt	nt	nt
CC(CC(C#N)(c1ccccc1)C(C)C)N(C)C (centres undefined)	nt	nt	nt	i	nt	nt	nt	nt	nt

Screens from PubChem BioAssay.
